Data as given in PubChem BioAssay AID2289 (National Center for Advancing Translational Sciences (NCATS), 2010).
In all, about 340,000 compounds went through this assay and about 3,300 (0.97%) were called active. Roughly 9% stayed inconclusive and do not appear here. The call rests on the fitted dose curve; in most records, active means well fitted inhibition curve with a large enough effect; inconclusive means small, poorly fitted or top-dose-only effect, or effect the other way; inactive means flat fitted curve, though single readings scatter. The list shows a part of the results.

Test: qHTS Assay for Modulators of miRNAs and/or Inhibitors of miR-21; further: nearly all actives have a fitted effect of over 55% in size
Conditions: HeLa miR-21-FLuc reporter, luciferase luminescence, 48 h; actives lower the signal
In short: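 Using DMEM plus 10% FBS, HeLa miR-21-FLuc cells are incubated with test compounds (final up to about 40uM) for 48 hours; firefly luciferase signal is then imaged following reagent-mediated lysis.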
Potency means the concentration at half of the fitted maximal effect.

Potency, active:
NC(=O)c1sc2nc(-c3ccco3)ccc2c1N 14.7 µM, COc1cc2c(cc1NC(=O)c1ccccc1F)CCCC2 7.36 µM, COc1ccc(NC(=O)CSc2ccccc2)c([N+](=O)[O-])c1 7.36 µM, COc1ccc(-n2ncc3c(N4CCCc5ccccc54)ncnc32)cc1 0.414 µM, CC(C)n1cc(/C=N/Nc2ccc(Cl)c(C(=O)O)c2)c2ccccc21 3.29 µM, CCc1ccc(NC(=O)c2ccccc2SC)cc1 7.36 µM, Cc1nonc1C1CCCN1C(=O)c1cc(COc2ccc(F)cc2F)on1 (configuration not stated) 4.14 µM, O=C(/C=C/Nc1ccccc1F)c1ccc(Br)cc1 0.293 µM, O=C(COc1ccccc1Cl)Nc1cccnc1 6.56 µM, CC(=O)N1c2ccccc2Oc2cc3ccccc3cc21 9.27 µM, C#CCNC(=O)/C=C/c1ccc(C)cc1 8.26 µM, CN1CCN(C(=S)c2ccc(-c3cccc(Cl)c3Cl)o2)CC1 5.21 µM, Clc1ccc(OCc2cn3cccnc3n2)c2ncccc12 14.7 µM, COc1cc(OC)cc(C(=O)O/N=C(\N)c2ccccn2)c1 1.65 µM, Cc1ccc(C)c(NC(=O)c2cc(-c3cc(C)ccc3O)n[nH]2)c1 5.21 µM, CN1/C(=C\C(=O)c2cccc([N+](=O)[O-])c2)Sc2ccccc21 0.329 µM, COc1ccc(-c2cc(C(=O)c3c(N)n(C)c(=O)n(C)c3=O)c3ccccc3n2)cc1OC 4.65 µM, O=c1c2ccccc2nnn1COc1cccc(Cl)c1 13.1 µM, O=c1sc2ccccc2n1CCCOc1ccccc1 4.14 µM, Cc1nn(-c2ccccc2)c(Cl)c1/C=N/Nc1nc2ccccc2[nH]1 0.293 µM, N/C(=N\OC(=O)COc1ccc(Cl)cc1Cl)c1ccncc1 0.585 µM, O=C(Nc1cccc(F)c1)Nc1ccc2c(c1)CCC2 0.736 µM, Clc1ccc2c(c1)C1OCCC1C(c1ccco1)N2 (configuration not stated) 6.56 µM, CCC(=O)c1ccc(OCc2ccccc2)c(OC)c1 6.56 µM, CCCNC(=O)c1cccc(COc2ccccc2OC)c1 2.07 µM, COc1ccccc1OCCNC(=O)c1ccc(Br)cc1 16.5 µM, COc1ccccc1OCCNC(=O)c1ccc2c(c1)CCC2 5.85 µM, Cc1ccc(OCCNC(=O)c2ccc(C)cc2)cc1 14.7 µM, Clc1cccc(Cl)c1Cn1ccc(C2CC2)n1 10.4 µM, O=C(NCc1ccccc1)c1c[nH]c2cc3c(cc2c1=O)OCCO3 2.33 µM, Cc1ccc(N/C=C/c2onc(C)c2[N+](=O)[O-])cc1 0.185 µM, Cc1cc(O)ccc1N/C=C/c1onc(C)c1[N+](=O)[O-] 1.04 µM, O=C(c1ccc2ccccc2n1)N1CCN(c2ccccc2Cl)CC1 16.5 µM, Oc1ccccc1N1CCN(c2ccc3ccccc3n2)CC1 0.826 µM, CN(C)c1cnn(-c2ccccc2)c(=O)c1Cl 14.7 µM, CC(=O)Nc1ccc(OCC(O)Cn2ccnc2)cc1 (configuration not stated) 16.5 µM, COc1ccc(-c2cnc3ccccc3n2)cc1NC(=O)CNC(=O)c1ccccc1 6.56 µM, CCOC(=O)c1ccc2c(c1)NCc1cccc(OC)c1O2 3.29 µM, CCN(CC)c1ccc(/C=N/N2CCOCC2)c(O)c1 2.93 µM, COc1cccc(NC(=S)Nc2cc(C)cc(C)n2)c1 4.65 µM, CSc1ccc(NC(=O)Nc2cc(C)ccn2)cc1 0.104 µM, Cc1cccc(NC(=O)Nc2cc(C)cc(C)n2)c1 0.736 µM, Cc1ccc(NC(=O)Nc2cccc(C)n2)cc1 2.07 µM, Cc1cc(C)nc(NC(=O)/C=C/c2ccccc2Cl)c1 2.07 µM, CC(NC(=O)c1ccccc1NC(=O)c1ccco1)C(=O)O (configuration not stated) 6.56 µM, Nc1nc(-c2ccc3ccccc3c2)cs1 1.65 µM, COc1ccc(-c2cn3cccc(C)c3n2)cc1F 0.927 µM, CN(C)/C=N/c1nc(-c2ccc3ccccc3c2)cs1 1.31 µM, COc1ccc(-c2csc(N)n2)cc1F 9.27 µM, CCOC(=O)c1ccc(OS(=O)(=O)c2ccccc2)c(OC)c1 1.31 µM, COc1ccccc1NC(=S)N/N=C/c1ccc(O)cc1 0.736 µM, COc1ccc(NC(=O)/C=C/c2ccccc2)cn1 1.65 µM, COc1ccc(/C=C/C(=O)Nc2ccccc2)cc1OC 4.14 µM, COc1cc(/C=N/NC(=O)Nc2ccccc2)ccc1OC(C)=O 8.26 µM, CCN(CC)c1ccc(/C=N/NC(=O)Nc2ccccc2)cc1 4.14 µM, Cc1cccc(/C(N)=N/OC(=O)c2ccc(F)cc2)c1 4.65 µM, COc1ccc(/C=C/C(=O)O/N=C(\N)c2ccccc2)cc1OC 5.85 µM, COc1ccc(C(=O)O/N=C(\N)c2cccc(C)c2)cc1OC 8.26 µM, O=C(/C=C/c1ccccc1)Nc1cccnc1Cl 1.85 µM, CCCCCC(=O)N/N=C/c1ccc(N(C)C)cc1 13.1 µM, COc1ccc2c(c1)CC/C2=N\OC(=O)c1cccc(C)c1 4.14 µM, COc1ccc(C(=O)O/N=C(\N)c2ccccc2)cc1OC 2.07 µM, CC(=O)Oc1ccc(/C=N/NC(=S)Nc2ccccc2)cc1 0.656 µM, Cc1ccccc1/C(N)=N/OC(=O)/C=C/c1ccccc1 5.21 µM, C=CCn1cccc(C(=O)Nc2ccc(N(C)C)cc2)c1=O 4.65 µM, Clc1cccc(-c2cc3nc4c(c(NCc5ccco5)n3n2)CCCC4)c1 2.93 µM, Fc1cccc(CSc2ccc(-c3cccs3)nn2)c1 4.14 µM, Cc1cccc(CSc2ccc(-c3cccs3)nn2)c1 7.36 µM, c1ccc(CSc2ccc(-c3cccs3)nn2)cc1 2.93 µM, c1ccc(CSc2ccc(-c3cccnc3)nn2)cc1 6.56 µM, Cc1cc(Nc2ccccc2)nc2cc(O)ccc12 13.1 µM, COc1ccc(Nc2nc(C)c3ccccc3n2)cc1 3.29 µM, COc1ccc(Nc2cc(C)c3ccccc3n2)cc1 5.85 µM, CCOc1ccc(Nc2cc(C)c3ccccc3n2)cc1 18.5 µM, COc1ccc(-n2nc([N+](=O)[O-])c(=NCc3cccnc3)n2O)cc1 2.33 µM, O=[N+]([O-])c1nn(-c2ccc3c(c2)OCCO3)n(O)c1=NCc1ccc(F)cc1 1.17 µM, Cc1ccc(CN=c2c([N+](=O)[O-])nn(-c3ccc4c(c3)OCCO4)n2O)cc1 1.31 µM, COc1ccc(-n2nc([N+](=O)[O-])c(=NCc3ccc4c(c3)OCO4)n2O)cc1 1.65 µM, CCOC(=O)c1sc(NC(=O)c2ccccc2)cc1C 0.521 µM, CCOC(=O)c1sc(NC(=O)C2CCC2)cc1C 4.65 µM, CCOC(=O)c1sc(NC(=O)c2sccc2C)cc1C 0.369 µM, COc1ccc2[nH]c(=O)c(CNc3ccccc3C)cc2c1 7.36 µM, O=C(N=Nc1c(O)n(Cc2ccccc2)c2ccccc12)c1ccc(O)cc1 6.56 µM, Cc1ccc(NC(=O)CSCc2ccc(F)cc2)cc1 6.56 µM, O=C(CSCc1c(F)cccc1F)Nc1ccccc1 5.85 µM, O=C(CSCc1ccccc1)Nc1cccc(F)c1 13.1 µM, O=C(CSCc1ccccc1)Nc1ccc(F)c(F)c1 14.7 µM, O=C(NCCc1ccccc1F)c1cccc2cccnc12 3.29 µM, NC(=O)c1cccnc1Nc1cccc([N+](=O)[O-])c1 6.56 µM, Cc1ccc(NC(=O)c2cccc3cccnc23)cc1 3.69 µM, Cc1ccc(Nc2ncccc2C(N)=O)cc1 1.65 µM, Cc1ccc(Nc2ncccc2C(N)=O)cc1[N+](=O)[O-] 3.29 µM, Cc1cc(Cl)ccc1Nc1ncccc1C(N)=O 2.07 µM, CCc1ccc(C2=NN(C(C)=O)C(c3ccco3)C2)cc1 (configuration not stated) 2.33 µM, Cc1ccc(/C=N/Nc2cccc(C(=O)O)c2)s1 0.104 µM, CCN(CC)C(=O)c1cc(-c2ccc(Cl)cc2)on1 4.65 µM, Cc1cccc(OCc2nc3ccccc3n2C)c1 16.5 µM, O=C(O)c1ccc(N/N=C2/CCCc3ccccc32)cc1 6.56 µM, Clc1ccc(-c2csc(N3CCOCC3)n2)cc1 3.29 µM, O=C(Cc1ccc(Cl)cc1)c1ccc(O)cc1 5.21 µM, Cc1ccc(-c2nc3cnccn3c2Nc2ccccc2)o1 16.5 µM, COc1ccc(C(=O)N[C@H](C(=O)Nc2nc3c(s2)CCCC3)C(C)C)cc1 2.93 µM, Cc1cccn2c1nc(=S)n2C(=O)c1ccco1 1.04 µM, CCOc1ccc(N2Nc3n[nH]c(N)c3N2)cc1 16.5 µM, Cc1cc(N/C=C/C(=O)c2ccccc2)ccc1Br 0.369 µM, Cc1cc(-c2ccc(Br)cc2)n[nH]1 13.1 µM, COc1cc(/C=N/OCC(=O)Nc2cc(C)cc(C)c2)ccc1OCc1ccc(Cl)cc1 2.93 µM
